Each structure is given as a SMILES string. “And” between values parts separate entries of the source, which are not always exact repeats. Equal entries are not always repeated. The campaign covered roughly 320,000 compounds. About 820 (0.26%) were called active.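 The calls were made as follows: active = activation above the mean activation of all tested compounds plus 3 SD, per screening run (cut at about 20% in these data); inactive = the rest.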 The sample as a whole holds a higher share of actives than the screen did.

The target of this test is Vasopressin V1a receptor (Homo sapiens) (UniProt P37288). The experiment in a line: V1R activation via calcium rise – fluorescence, CHO-V1R cells, counter-screen for OXTR agonist project, primary screen (AID 2797).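 Also: signal is peak over basal fluorescence ratio across a 100 second FLIPR read.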 The settings on record: Fluo-8 calcium fluorescence, agonist mode, at 3 µM, active compounds read high, 0% DMSO, 100% 3 nM vasopressin. For orientation: The purpose of a counterscreen is to sort out artefacts and off-target activity.
Chain of Vasopressin V1a receptor (Homo sapiens) (P37288 whole entry, looked up): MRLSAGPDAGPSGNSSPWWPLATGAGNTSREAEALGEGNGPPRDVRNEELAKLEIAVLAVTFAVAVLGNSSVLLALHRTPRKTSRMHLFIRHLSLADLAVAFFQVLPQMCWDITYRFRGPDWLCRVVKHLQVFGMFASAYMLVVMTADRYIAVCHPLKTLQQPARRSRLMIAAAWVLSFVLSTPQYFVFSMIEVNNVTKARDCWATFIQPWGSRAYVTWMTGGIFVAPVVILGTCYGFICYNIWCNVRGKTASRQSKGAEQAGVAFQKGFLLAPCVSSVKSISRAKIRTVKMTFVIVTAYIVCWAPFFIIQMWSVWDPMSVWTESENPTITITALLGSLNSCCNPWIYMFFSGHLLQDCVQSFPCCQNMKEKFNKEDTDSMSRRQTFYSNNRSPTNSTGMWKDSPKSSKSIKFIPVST
In the case of `COc1ccc(C2C=C(c3ccc(Br)cc3)Nc3nc(NS(C)(=O)=O)nn32)cc1` (centres undefined), the activation was 23.5% (active).
In the case of `CCN(CC)c1ccc(C(=O)Nn2c(C)nc3ccccc3c2=O)cc1`, the activation was 6.78% (inactive).
With `COc1ccc(C(=O)NNC(=S)NC(=O)c2ccccc2[N+](=O)[O-])cc1` the figure was -0.34% (inactive); with `COc1cc(OC)c(-n2cc(-c3ccc(Cl)cc3)[nH]c2=O)cc1Cl`, 38.5% (active).
With `Brc1ccc(C2=CC(c3ccco3)n3ncnc3N2)cc1` (centres undefined) the figure was 9.25% (inactive); with `Cc1nc(C(=O)Nc2ccc(Cl)cc2)sc1C1(C)CC(c2ccccc2)=NO1` (centres undefined), 1.86% (inactive); with `Cc1ccc(CNC(=O)c2ccc3c(c2)S(=O)(=O)c2ccccc2C3=O)cc1`, -0.95% (inactive).
With `NC(=O)c1cc2ccccc2o/c1=N/NC(=O)c1cccc(F)c1` the figure was 1.54% (inactive); with `O=C(Cc1ccc(Cl)cc1)NC(=S)Nc1ccccc1O`, 47.5% (active).
For the molecule `CN(c1ccccc1)c1ccc(/C=c2\s/c(=C(/C#N)C(=O)C(C)(C)C)n(Cc3ccco3)c2=O)cc1`, the activation is 28% (active).
The value for `CC(C)(C)S(=O)(=O)c1ccccc1-c1noc(-c2ccccc2)c1C(N)=O` was 0.13% (inactive); that for `COCC(=O)N1CCc2ccc(NC(=O)c3ccccc3Cl)cc2C1` was 1.09% (inactive); that for `CCc1noc(C)c1C(=O)NNC(=O)c1ccc(F)cc1` was 0.87% (inactive).
With `CC1(C)S[C@@H]2[C@H](N=CN3CCCCCC3)C(=O)N2[C@H]1C(=O)O` the figure was 21.6% (active); with `Cc1cc(C(=O)CC#N)c(C)n1-c1c(C)n(C)n(-c2ccccc2)c1=O`, 1.66% (inactive).
The value for `CC1(C)SC2C(NC(=O)COc3ccccc3)C(=O)N2C1C(=O)O` (centres undefined) was 0.91% (inactive) and -0.17% (inactive); that for `Cc1nc(C(=O)NCc2ccccc2)sc1C1(C)CC(c2cccnc2)=NO1` (centres undefined) was 33.9% (active); that for `CCCCN(C(=O)c1nn(C)c(=O)c2ccccc12)c1c(N)n(CCC)c(=O)[nH]c1=O` was 0.08% (inactive).
Turning to `COc1ccc(CCNc2cc(C)nc3c(-c4ccc(Cl)cc4)c(C)nn23)cc1OC`, the activation is -0.66% (inactive).
The value for `O=C1CCCN2N=C(SCC(=O)Nc3ccc(Br)cc3)SC2=N1` was 8.83% (inactive); that for `CCOc1ccc(NC(=O)CSc2nncn2C)cc1` was 0.81% (inactive); that for `O=C(NCC(=O)N1CCC2(CC1)NCCc1[nH]cnc12)c1ccc(Br)cc1` was -0.07% (inactive).
In the case of `CCN(CC)c1ccc(/C=N/NC(=O)c2cnccn2)c(O)c1`, the activation was 20.8% (active).
For `O=C(Nc1ccc2c(c1)OCCO2)c1cnccn1`, the activation was -0.23% (inactive).
Turning to `CCS(=O)(=O)c1ccc(O)c(NC(=O)COc2ccc(Cl)cc2)c1`, the activation is 3.1% (inactive).
The value for `CCOC(=O)C1=C(CC)Nc2ccccc2N=C1NC(=O)c1cccc(S(=O)(=O)N2CCCC2)c1` was -0.11% (inactive); that for `CCOc1ccc(Cn2nnc(C(=O)Nc3ccc(OC)cc3OC)c2N)cc1` was 12.4% (inactive).
The value for `CCCCC(=O)NNC(=S)NC(=O)C(c1ccccc1)c1ccccc1` was 73.7% (active); that for `O=C(NNC(=O)c1ccccc1[N+](=O)[O-])Nc1ccccc1C(F)(F)F` was 0.06% (inactive); that for `CCCc1ccc(C(=O)[C@@H]2[C@@H](C(C)=O)N3c4ccc(F)cc4C=C[C@@H]3[C@@]23C(=O)Nc2ccccc23)cc1` was -0.96% (inactive).
The value for `CCCN(CC1COc2ccccc2O1)C(=S)Nc1ccc(C)cc1` (centres undefined) was -0.74% (inactive); that for `Cc1cnc(C(=O)OCc2c(C)cc(C(C)(C)C)cc2C)cn1` was -0.09% (inactive); that for `Cc1nn(C)cc1C(=O)c1ccccc1` was 0.77% (inactive).
With `CCOC(=O)c1c(NC(=O)CSc2nnc(CNc3ccc(C)cc3C)o2)sc(C)c1C`, the activation was 0.01% (inactive).
For the molecule `C=CCOc1cccc(C2C(C(=O)c3ccc(C)o3)=C(O)C(=O)N2c2nnc(C)s2)c1` (centres undefined), the activation was 78.1% (active).
For `COc1cc(OC)cc(C(=O)NCC(=O)OCC(=O)NC(C)CCc2ccccc2)c1` (centres undefined), the activation is -0.08% (inactive).
The value for `O=C(C[n+]1ccc2c(c1)nnn2-c1ccccc1)c1ccc(Cl)cc1` was -1.54% (inactive).
With `O=C(CCCN=C1NS(=O)(=O)c2ccccc21)OCC(=O)c1ccc(F)c(F)c1` the figure was 22.6% (active).
The value for `CCCCCCn1cc(C(=O)O)c(=O)c2cc(F)c(N3CCCCC3)cc21` was 1% (inactive); that for `C=CCOCCN(C)C1=NS(=O)(=O)c2ccccc21` was -0.21% (inactive).
`CCN(CC)C(=O)N(CC)Cc1ccccc1`: the activation was 0.23% (inactive).
Regarding `CCOC(=O)N1CCN(C(=O)CSc2nc(=O)n3cccc(C)c3n2)CC1`, the activation is -0.26% (inactive).
For `CC1CCCC(NC(=O)c2cc(S(=O)(=O)N3CCCCC3)ccc2Cl)C1C` (centres undefined), the activation is -0.2% (inactive).
Take `CCOC(=O)N1CCC(O)(c2cc(C)c(C)cc2C)CC1`: the activation is 0.01% (inactive).
For `CCCCc1nc2cc(C(=O)NCCc3cnn(C)c3)ccc2o1`, the activation was 1.32% (inactive).
For the molecule `CCO[C@H]1OC(C(=O)N2CCCCCCC2)=C[C@@H](c2ccc(C(F)(F)F)cc2)[C@@H]1CCCO`, the activation is -0.98% (inactive).
The value for `Cc1ccc(O)c(NC(=S)NC(=O)COc2ccc(Br)cc2)c1` was 56% (active); that for `COc1ccc(S(=O)(=O)NCC(c2ccc(C)cc2)N2CCN(C)CC2)cc1OC` (centres undefined) was 0.61% (inactive); that for `CCOC(=O)Cn1c(=O)oc2cc(S(=O)(=O)N(C)Cc3ccco3)ccc21` was 1.45% (inactive).
For the molecule `COc1ccc(/C(N)=N/OC(=O)CCCc2ccccc2)cc1`, the activation was -0.46% (inactive).
With `S=C(NCC1COc2ccccc2O1)Nc1ccc(Br)cc1` (centres undefined) the figure was 5.7% (inactive).
The value for `CN(C)c1ccc(C=C2C(=O)OC3(CCCC3)OC2=O)cc1` was 2.02% (inactive); that for `CCOc1ccc(C2=CC(c3ccccc3)n3ncnc3N2)cc1` (centres undefined) was 0.49% (inactive).
In the case of `O=C(/C=C/c1ccc(OCc2c(F)cccc2Cl)cc1)N1CCOCC1`, the activation was 2.69% (inactive).
With `Cc1ccccc1N/C(SCc1ccc(Cl)cc1)=C(/C#N)C(N)=O` the figure was -0.5% (inactive); with `COc1ccc(OC)c(NC(=O)COC(=O)Cc2ccsc2)c1`, -0.12% (inactive).
With `C[C@H](NC(=O)c1nc[nH]c1C(=O)NCC(=O)OC(C)(C)C)c1ccccc1` the figure was -0.3% (inactive); with `CCOc1ccc(C2NC(=S)NC3=C2CCc2ccccc23)cc1` (centres undefined), 0.4% (inactive); with `Cc1ccc(C(=O)NNC(=O)C(C)Oc2ccc3ccccc3c2)o1` (centres undefined), 0.2% (inactive).
With `CCN(CC)c1ccc2oc(=O)c(C)nc2c1` the figure was 24.3% (active); with `COc1ccccc1C1=CC(=O)CCC1`, -0.32% (inactive).
On to `Cc1onc(-c2ccccc2)c1C(=O)N=C(N)c1ccc(Cl)cc1`, for which the activation is 0.22% (inactive).
With `Cc1nc(-c2ccc(Cl)cc2)sc1C1(C)CC(c2ccccc2F)=NO1` (centres undefined) the figure was 0.6% (inactive); with `Cc1onc(-c2c(Cl)cccc2Cl)c1C(=O)NNC(=O)c1c(-c2c(Cl)cccc2Cl)noc1C`, 0.81% (inactive).
The value for `COc1ccc2c(c1)C(=O)Nc1cc(Cl)ccc1N2` was 3.78% (inactive).
The value for `Cc1cc2nc3c(=O)n(Cc4ccccc4)c(=O)[nH]c3nc2cc1N` was 73.4% (active); that for `Cc1ccc(CN2CCN(c3ccccc3Cl)CC2)o1` was -0.73% (inactive).
With `CCC(C(=O)Nc1ccc2c(c1)OCCO2)c1ccccc1` (centres undefined), the activation was 1.12% (inactive).
With `COC(=O)C1=C(C(=O)OC)C(c2cc([N+](=O)[O-])ccc2O)c2sc(=O)[nH]c2S1` (centres undefined) the figure was 0.68% (inactive).
The value for `COc1ccc(OCCNC(=O)c2cc(C3CC3)nc3c2cnn3C(C)C)cc1` was -0.36% (inactive).
Regarding `CCN1CCN(C(=O)CN(C)S(=O)(=O)c2ccc3ccccc3c2)CC1`, the activation is 0.47% (inactive).
The value for `CCC(Oc1ccccc1C)C(=O)Nc1ccc(S(=O)(=O)Nc2cc(C)on2)cc1` (centres undefined) was -0.02% (inactive).
On to `Cc1ccc(OCCNC(=O)CNC(=O)c2ccc(C)c(C)c2)cc1`, for which the activation is -0.83% (inactive).
As for `O=C(N1CCCC1)C12CC3CC(C1)CC(C(=O)N1CCCC1)(C3)C2`, the activation was -0.17% (inactive).
With `Oc1ccc2ccc3cccc[n+]3c2c1` the figure was 49.5% (active); with `CC1(C)OC(=O)C(=CSc2ccc(C(C)(C)C)cc2)C(=O)O1`, 1% (inactive); with `COc1ccc(F)cc1S(=O)(=O)N1CCCCC1`, 0.03% (inactive).
As for `O=C(CCc1[nH]c2ccccc2c1Sc1ccccc1)N(CCO)CCO`, the activation is 0.05% (inactive).
Take `c1ccc2c(c1)OCC(CNc1ncnc3nc[nH]c13)O2` (centres undefined): the activation was 102% (active).
In the case of `O=C(c1ccc(Cl)cc1)c1ccc(OCC(O)CN2CCCCC2)cc1` (centres undefined), the activation is 4.01% (inactive).
The value for `O=C1Nc2ccccc2/C1=C/c1ccnc2ccccc12` was 3.16% (inactive); that for `Cc1onc(-c2ccccc2)c1C(=O)Nc1ccccc1C#N` was -1.51% (inactive); that for `NS(=O)(=O)c1ccc(NC(=O)COC(=O)C2(c3ccc(F)cc3)CCCC2)cc1` was 10.2% (inactive).
The value for `CCc1c(O)cc2n(c1=O)-c1ccccc1C2(C)C` was 1.27% (inactive).
With `CN1C(=O)c2cccc3c(N)ccc(c23)C1=O` the figure was 133% (active); with `CCOC(=O)CC1C(=O)NCCN1c1nc2c(C)cccn2c(=O)c1/C=C1\SC(=S)N(C(C)CC)C1=O` (centres undefined), 34% (active).
With `CC(Oc1ccc2ccccc2c1)C(=O)NNC(=S)NC(=O)c1ccco1` (centres undefined), the activation is 23% (active).
The value for `CCOP1(=O)C=C(C(C)(C)C)OC1c1ccc(F)cc1` (centres undefined) was 0.37% (inactive); that for `COc1ccc(NC(=O)CN(Cc2ccccc2)S(C)(=O)=O)cc1OC` was 0.58% (inactive); that for `Cc1cccc(NC(=O)CN2CCCN(S(=O)(=O)c3ccc(Br)s3)CC2)c1` was 1.99% (inactive).
With `Cc1ccc(C(=O)Oc2ccc(C(=S)N3CCOCC3)cc2)cc1` the figure was 1.56% (inactive); with `Cc1ccc(NC(=S)NC(=O)c2ccc(-c3ccccc3)cc2)cc1`, 0.62% (inactive); with `CC(C)(C)NC(=O)C(=O)NCc1ccncc1`, 0% (inactive).
With `O=C(CCCN1CCc2[nH]c3ccc(F)cc3c2C1)c1ccc(F)cc1` the figure was 23% (active).

Values taken from PubChem BioAssay AID2797 (The Scripps Research Institute Molecular Screening Center, 2010).
